Among all 7,900 compounds or so, about 400 (5.1%) showed an effect of 50% or more. This is one part of a sample in which strong results are shown more often than they occur.

The test deals with Parkinson's disease protein 7 (PARK7/DJ1) (human, UniProt Q99497). As to the kind of experiment: primary screen, percent inhibition; read as competition with a fluorescent probe by fluorescence polarization; higher = more effect of the substance. Particulars: 100 µM. The gist of the method: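 Covalent fragments at 100 μM final were incubated 2 h with 0.2 μM PARK7, then 20 nM probe JYQ-107 added for a further 2 h. Fluorescence polarization read at 480/520 nm; relative FP loss versus reference controls gave remaining enzyme activity.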
Chain of Parkinson's disease protein 7 (PARK7/DJ1) (Q99497 whole entry, looked up, the tested form may be a part): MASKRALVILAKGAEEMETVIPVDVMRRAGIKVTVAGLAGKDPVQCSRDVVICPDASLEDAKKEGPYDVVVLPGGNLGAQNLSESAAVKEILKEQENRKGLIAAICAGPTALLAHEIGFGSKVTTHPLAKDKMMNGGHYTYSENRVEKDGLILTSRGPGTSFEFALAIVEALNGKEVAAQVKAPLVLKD
In the case of `CNC(=O)Cn1nc(-c2ccc(F)cc2)oc1=O`, the Inhibition % stood at 16.9%.

Turning to `COc1cc(OC(F)F)ccc1B1OC(C)(C)C(C)(C)O1`, the Inhibition % turned out to be -1.65%.

For `CCn1cc(S(=O)(=O)Oc2cccc(F)c2)nc1C`, the Inhibition % amounted to 3.67%.

`NC(=O)c1c(NC(=O)CCl)sc2c1CCC2`: the Inhibition % was found to be 38.6%.

With `Cc1csc(-n2c(C)cc(C(=O)CCl)c2C)n1`, the Inhibition % turned out to be 51%.

With `COC(=O)c1ccc(C)c(NC(=O)CCl)c1`, the Inhibition % is reported as 3.25%.

Regarding `C#Cc1ccc(S(=O)(=O)F)cc1`, the Inhibition % was found to be 14.4%.

`C=CC(=O)Nc1ccc2occc2c1`: the Inhibition % was 9.28%.

As for `Cc1noc(C)c1C(=O)CCl`, the Inhibition % worked out at 13.5%.

Turning to `C=CC(=O)Nc1ccc(Br)cc1`, the Inhibition % amounted to 6.59%.

Turning to `O=C(O)C1COCCN1C(=O)C=Cc1ccc(Cl)s1` (centres unmarked), the Inhibition % is 13.1%.

Turning to `C=CC(=O)N(C)CC(=O)Nc1cc(C)c(=O)n(C)c1`, the Inhibition % amounted to 54.5%.

As to `Cc1cc(C(=O)CCl)c(C)n1Cc1ccco1`, the Inhibition % was determined as 54.9%.

Consider `O=C(CCl)NCC(=O)N1CCCC1`, for which the Inhibition % stood at 2.12%.

Turning to `O=C(CCl)NCCOc1cccc(Cl)c1`, the Inhibition % is listed as 17.8%.

As to `CSC1(C(=O)Nc2cccc(S(=O)(=O)F)c2)CC1`, the Inhibition % is reported as 101%.

As to `N#CSCc1nc2ccccc2[nH]1`, the Inhibition % was found to be 24.5%.

As to `O=C(CCCl)Nc1ccc2c(c1)OCO2`, the Inhibition % was 13.1%.

As for `N#Cc1cc(F)ccn1`, the Inhibition % came out at 5.03%.

Regarding `Cc1noc(C)c1Cn1c(-c2ccccn2)noc1=O`, the Inhibition % was found to be 0.962%.

Regarding `COc1ccc(C(=O)CCl)cc1Cl`, the Inhibition % was 95.9%.

Consider `Cc1cccc(-n2nnnc2SC2CC(C)OC2=O)c1` (centres unmarked), for which the Inhibition % was 3.51%.

For the molecule `CN1CCC(n2cc(-c3ccc(S(=O)(=O)F)cc3)nn2)C1=O` (centres unmarked), the Inhibition % is 9.08%.

In the case of `CCc1nc(C)cn1S(=O)(=O)c1cc(Cl)ccc1OC`, the Inhibition % is given as 5.69%.

For the molecule `Cl.NCc1cc(=O)[nH]c(S)n1`, the Inhibition % came out at 27.5%.

With `N#Cc1cc(N)c2ccccc2n1`, the Inhibition % is 10.9%.

Turning to `O=C(O)c1ccc(NS(=O)(=O)C=Cc2ccccc2)cc1`, the Inhibition % is 6.88%.

For `C=CC(=O)Nc1cc(S(=O)(=O)N(C)C)ccc1Cl`, the Inhibition % is reported as 6.55%.

As to `Cc1nc(C(C)C)oc1Cn1ccnc1C#N`, the Inhibition % was 8.62%.

In the case of `NS(=O)(=O)c1ccc2c(c1)CCN2C(=O)CCl`, the Inhibition % was 83.1%.

For the molecule `O=C(c1cccs1)N1CCC(S(=O)(=O)F)CC1`, the Inhibition % worked out at 10.8%.

On to `O=S(=O)(F)c1ccccc1Br`, for which the Inhibition % came out at 44.3%.

For `Cc1ccc(NC(=O)CN2CCSC2=O)cc1F`, the Inhibition % is 3.32%.

Consider `O=C(CCl)N1CCOC1=O`, for which the Inhibition % was 31.6%.

Consider `O=C(CCl)c1cc(F)ccc1O`, for which the Inhibition % worked out at 38.8%.

On to `O=C(O)C=CC(=O)Nc1ccc(F)c(Cl)c1`, for which the Inhibition % was found to be 8.72%.

Regarding `CC(C)NC(=O)C(C#N)=Cc1cc(F)ccc1F`, the Inhibition % worked out at 1.67%.

As for `N#Cc1nc(N2CCOCC2)ccc1Cl`, the Inhibition % was found to be 8.71%.

Regarding `C=CC(=O)N1CCc2c(cccc2C(F)(F)F)C1`, the Inhibition % is -3.37%.

As to `CC1(C)OB(c2ccc(F)cc2[N+](=O)[O-])OC1(C)C`, the Inhibition % turned out to be 3.67%.

`Cc1cccc(OCCNC(=O)n2ccnc2)c1`: the Inhibition % is on record as 92.6%.

In the case of `O=S(=O)(F)c1ccccc1C(F)(F)F`, the Inhibition % was determined as 11.3%.

Consider `C=CC(=O)N1CCN(c2ncccn2)CC1`, for which the Inhibition % was 9.58%.

For the molecule `CCN(CC1COc2ccccc2O1)C(=O)CCl` (centres unmarked), the Inhibition % came to 21.2%.

For the molecule `O=C1CCC(CN2CCc3[nH]c4ccc(F)cc4c3C2)O1` (centres unmarked), the Inhibition % is on record as 21.1%.

As for `CC(C)(C(=O)CCl)N1C(=O)c2ccccc2C1=O`, the Inhibition % worked out at 5.76%.

On to `O=C(CCl)NCc1ccc(-c2ccc(Cl)cc2)o1`, for which the Inhibition % is listed as 18.1%.

For `CCc1nn(C)cc1NS(=O)(=O)c1cccc(S(=O)(=O)F)c1`, the Inhibition % was 95.4%.

Regarding `N#CN(CC(=O)N1CCNC1=O)c1ccccc1`, the Inhibition % stood at 3.42%.

Turning to `Cc1csc(C(C#N)=Cc2cnn(C)c2)n1`, the Inhibition % is reported as 11.9%.

For the molecule `C=CC(=O)NC1CC(OCC)C12CCCC2` (centres unmarked), the Inhibition % came to 8.99%.

On to `Cc1ccnc(S)n1.Cl`, for which the Inhibition % was 5.09%.

On to `O=C(CCl)Nc1cccc(S(=O)(=O)N2CCOCC2)c1`, for which the Inhibition % is reported as 8.1%.

As for `Cl.O=C(CCl)N1CCN(c2cnccn2)CC1`, the Inhibition % was 55.6%.

On to `O=C1OC[C@@H]2CN(Cc3ccccc3)C[C@H]12` (racemic), for which the Inhibition % worked out at 6.21%.

In the case of `CC(C)C1(c2ccccc2)CO1` (centres unmarked), the Inhibition % is recorded as 4.43%.

Turning to `O=C1CCc2cc(C(=O)CCl)c(F)cc2N1`, the Inhibition % stood at 1.18%.

For the molecule `CC(=O)N(C)Cc1ccc(C(=O)CCl)cc1`, the Inhibition % is 79.8%.

Consider `N#Cc1nccn1Cc1ccc(F)cc1F`, for which the Inhibition % is reported as 68.3%.

For `CCC1(CNS(=O)(=O)C=Cc2ccccc2)CCOCC1`, the Inhibition % is given as 6.07%.

For the molecule `O=C(NCCCS(=O)(=O)F)OCc1ccccc1`, the Inhibition % amounted to 95.8%.

In the case of `Cc1ccc(C=C(C#N)C(N)=O)c(C)c1`, the Inhibition % is 4.01%.

On to `COc1ccc(-c2nc(C#N)c(N3CCCC3)o2)cc1`, for which the Inhibition % turned out to be 5.17%.

Regarding `CCN(Cc1ccc2c(c1)OCCO2)C(=O)CCl`, the Inhibition % is listed as 17.9%.

For `CC(=O)NCCc1ccc(C(=O)CCl)cc1`, the Inhibition % came out at 70.8%.

As for `Cc1cccc(NC(=O)NC2C(=O)OCC2(C)C)n1` (centres unmarked), the Inhibition % is 7.98%.

As for `O=C(CCl)N1N=C(c2ccco2)CC1c1cccs1` (centres unmarked), the Inhibition % is listed as 12.6%.

Turning to `Cc1csc(CC(=O)NNC(=O)CCl)n1.Cl`, the Inhibition % came to 0.415%.

These data come from PMC9574860, “Chemical Toolkit for PARK7: Potent, Selective, and High-Throughput” (Journal of Medicinal Chemistry, 2022).
